In PubChem BioAssay (NCI) one finds growth data, which are given here for 18 molecules.

SMILES strings stand for the structures. The panel holds about 83,000 compounds, 20% with a hit somewhere; the sample as a whole holds those more often.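 A percent growth of 40 corresponds to 60% growth inhibition; 0 means no net growth; -100 means all cells died. Active threshold: below 10.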 A number with no mark means an inactive call. Calls of active or inactive are those of the source.

Common to all, as to assay: NCI-60 one-dose screen, 48 h (100 = growth as untreated, 0 = no growth, -100 = all killed)
What all share (details): 10 µM unless noted

Experiment [1] deals with T-47D breast.
The test system of experiment [2] is BT-549 breast.
Experiment [3] deals with MDA-MB-435 melanoma.
Experiment [4] concerns SW-620 colon.
For experiment [5], the system named is MCF7 breast.
The subject of experiment [6] is HCT-116 colon.
The subject of experiment [7] is KM12 colon.
Experiment [8] has as its system HCC-2998 colon.

For the molecule `Cc1nc2ccccc2n1CC1C(=O)NC(=O)NC1=O`, the growth was 107% in experiment [1]; 121% in experiment [2]; 101% in experiment [3]; 108% in experiment [4]; 100% in experiment [5]; 104% in experiment [6]. The growth in experiment [7] is 103%.

`COc1ccccc1/C=C1\Oc2cc(OCCN3CCC(Cc4ccccc4)CC3)ccc2C1=O`: the growth in experiment [1] was 85.8%; in experiment [2] it was 85.4%; in experiment [3], 91.1%; in experiment [4], 69.1%; in experiment [5], 80.1%; in experiment [6], 73.9%. In experiment [7], the growth is 91.7%.

With `Nc1cc2c(cc1Br)-c1cc(Cl)ccc1C2=O`, the growth in experiment [1] is 91.7%; in experiment [2] it was 121%; in experiment [3], 117%; in experiment [4], 109%; in experiment [5] it was 57.9%; in experiment [6], 96.1%. In addition, the growth in experiment [8] is 114%; in experiment [7] it was 98.6%.

`NS(=O)(=O)c1ccc(-n2nc(-c3ccc(Cl)cc3)c3ccccc3c2=O)cc1`: the growth in experiment [1] is 76.8%; in experiment [2], 157%; in experiment [3], 112%; in experiment [4], 105%; in experiment [5], 88.6%; in experiment [6], 88.2%. Besides, the growth in experiment [7] was 97.1%.

Regarding `O=C(Nc1ccc(Cl)cc1F)c1ccccc1O`, the growth was 29.9% in experiment [1]; 24.9% in experiment [2]; 41.3% in experiment [3]; 60.4% in experiment [4]; 34.6% in experiment [6]; 54.4% in experiment [7].

`CN1CCN(Cc2ccc(NC(=O)c3cncc(C#Cc4cnccc4C#N)c3)cc2C(F)(F)F)CC1`: the growth in experiment [1] was 93.5%; in experiment [2], 76.5%; in experiment [3] it was 42%; in experiment [4], 50.7%; in experiment [6], 24%; in experiment [7], 22.3%.

As to `Cc1ccc(/C=N\NC(=O)c2[nH]c3ccc(F)cc3c2-c2ccccc2)cc1`, the growth is 75.4% in experiment [1]; 36.8% in experiment [2]; -13.8% (active) in experiment [3]; 25.7% in experiment [4]; 10.8% in experiment [6]; -24.8% (active) in experiment [8]. Besides, the growth in experiment [7] is -0.0461% (active).

As for `COc1ccc(N)c(N)c1`, the growth in experiment [1] was 92.6%; in experiment [2], 88%; in experiment [3], 101%; in experiment [4], 109%; in experiment [6], 96.1%; in experiment [8] it was 92.7%. In addition, in experiment [7], the growth is 101%.

Consider `CCOC(=O)CCN(C(=O)Nc1ccccc1)C1CCCCC1`, for which the growth in experiment [1] was 104%; in experiment [2] it was 118%; in experiment [3] it was 106%; in experiment [4] it was 102%; in experiment [6], 102%; in experiment [8], 74.8%. The growth in experiment [7] was 108%.

Consider `CCN1C(=O)N(CC)C2Nn3c(s/c(=C4\C(=O)N(CCC(C)C)c5ccccc54)c3=O)=NC21` (stereo not given), for which the growth was 36.3% in experiment [1]; 99.6% in experiment [2]; 12.5% in experiment [3]; 61.1% in experiment [4]; 12.6% in experiment [6]; 99.8% in experiment [8]. Further, the growth in experiment [7] was 67.9%.

Take `CCOC(=O)/C(C#N)=C\Nc1ccc2ncnc(Nc3ccc(Cl)cc3Cl)c2c1`: the growth in experiment [1] is 58.6%; in experiment [2], 89.6%; in experiment [3], 75.7%; in experiment [4], 100%; in experiment [6], 92.9%; in experiment [8], 119%. Also, the growth in experiment [7] is 79.1%.

Take `COc1cc2cc(Oc3ccc(NC(=O)Nc4ccc(Cl)c(C(F)(F)F)c4)cc3)c(C)nc2cc1OCCN1CCOCC1`: the growth in experiment [1] is 22.6%; in experiment [2], 48.6%; in experiment [3], 15.5%; in experiment [4], 15.1%; in experiment [6], 10.3%; in experiment [8], 36.9%. Also, the growth in experiment [7] is 14.9%.

Consider `C=CCc1cc(C)ccc1NC(C(=O)NCC(=O)OC)c1ccccc1` (stereo not given), for which the growth is 77.2% in experiment [1]; 93.7% in experiment [2]; 101% in experiment [3]; 89.8% in experiment [5]; 101% in experiment [6]; 98.7% in experiment [8]. Moreover, in experiment [7], the growth was 99.4%.

`C/C(=C\C(=O)c1ccc(Cl)cc1)c1ccc(Cl)cc1`: the growth in experiment [1] is 85.8%; in experiment [2] it was 103%; in experiment [3] it was 102%; in experiment [4], 99.3%; in experiment [6], 101%; in experiment [8] it was 82.2%. Moreover, the growth in experiment [7] was 26.2%.

On to `COc1cc(/C=C2\C(=O)Nc3ccc(Br)cc32)cc(OC)c1OC`, for which the growth in experiment [1] is 53.2%; in experiment [2] it was 58.3%; in experiment [3], 21.2%; in experiment [4], 36.1%; in experiment [6] it was 37.3%; in experiment [8] it was 67.6%. Moreover, in experiment [7], the growth was 47.8%.

On to `COc1ccc(S(=O)(=O)n2c3ccccc3n3ncc(-c4nnc(C)o4)c23)cc1`, for which the growth in experiment [1] is 41.8%; in experiment [2] it was 49.5%; in experiment [3], -21.9% (active); in experiment [4], 27%; in experiment [6], 18.4%; in experiment [8], 17.1%. Besides, in experiment [7], the growth was 29.8%.

With `N#Cc1c(-c2ccc(Cl)cc2)nc2c(c(-c3ccccc3)nn2-c2ccccc2)c1-c1ccc(O)cc1`, the growth in experiment [1] was 55.4%; in experiment [2] it was 62.3%; in experiment [3], 49%; in experiment [4], 54.4%; in experiment [6], 14.3%; in experiment [8], 84.9%. Further, the growth in experiment [7] was 41%.

As for `CCOC(=O)/C=C1\S/C(=N\Nc2ccc([N+](=O)[O-])cc2[N+](=O)[O-])N(Cc2ccccc2)C1=O`, the growth in experiment [1] was 56%; in experiment [2], 109%; in experiment [3] it was 98.2%; in experiment [4], 70.9%; in experiment [6], 75.3%; in experiment [8], 93%. The growth in experiment [7] is 97.5%.
